Measured values taken from the supplement of paper PMC10849652.
Targets with a hit are over-represented here; the source holds about 8,800 in all. About 0.5% of all pairs of compound and target were hits.

Columns and labels:
Experiment in all cases: log2 fold change, soluble protein after heating vs DMSO (PISA); higher = thermal stabilisation; K562 lysate, 10 uM; active = over 0.2 and 3.5 SD of the protein, either way, in both replicates (recomputed)
erlotinib = compound: C#Cc1cccc(Nc2ncnc3cc(OCCOC)c(OCCOC)cc23)c1 [erlotinib]
Procedure, shortened: (§1)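 K562 pellets were dounce-homogenised in PBS pH 7.4 with 1 mM MgCl2, and the crude extract at 1 mg/mL protein was treated with 10 μM compound for 30 min. Aliquots were heated for 3 min across 48°C-58°C, pooled, and brought to 0.5% NP-40 at 4°C; soluble protein was the supernatant after 21,000xg for 90 min. Soluble protein was quantified by TMTpro 16plex LC-MS/MS with channel sums equalised, and reported as log2 fold change in thermal stability against DMSO controls, with values from duplicates.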

[1] = compound: C/C(=N\NC(=O)C1=CC(=CC=C1)S(=O)(=O)N2CCOCC2)/C3=C(C=CC(=C3)Cl)O
Procedure, shortened: as §1

[2] = compound: C1=CC(=CC=C1C2=NC3=C(N2)C=C(C=C3)C(=O)N)OC4=CC=C(C=C4)Cl
Procedure, shortened: as §1

[3] = compound: C1=CC2=C(C=CC(=C2)/C=C\3/C(=O)NC(=NCC4=CC=CS4)S3)N=C1
Procedure, shortened: as §1

[4] = compound: C1=CC2=NC=CN=C2C=C1/C=C/3\C(=O)NC(=O)S3
Procedure, shortened: as §1

[5] = compound: C1=CC=C(C=C1)C2=NC(=C(N2)C3=CC=NC=C3)C4=CC(=C(C=C4)Cl)O
Procedure, shortened: as §1

[6] = compound: C1=CC=C2C(=C1)C3=NNC4=CC=CC(=C43)C2=O
Procedure, shortened: as §1

[7] = compound: C1CCN(C1)C(=O)NC2=CC=CC(=C2)NC3=NC=C(C(=N3)NCCC4=CN=CN4)Br
Procedure, shortened: as §1

[8] = compound: C1CN(CCC1(CC2=CC=C(C=C2)Cl)N)C3=NC=NC4=C3C=CN4
Procedure, shortened: as §1

IRAK-1-4 Inhibitor I = compound: C1COCCN1CCN2C3=CC=CC=C3N=C2NC(=O)C4=CC(=CC=C4)[N+](=O)[O-] [IRAK-1-4 Inhibitor I]
Procedure, shortened: as §1

ibrutinib = compound: C=CC(=O)N1CCC[C@@H](n2nc(-c3ccc(Oc4ccccc4)cc3)c3c(N)ncnc32)C1 [ibrutinib]
Procedure, shortened: as §1

[9] = compound: CC(=O)c1cnc2ccc(-c3cc(Cl)c(O)c(Cl)c3)nc2c1N[C@H]1CC[C@H](CN(C)C)CC1
Procedure, shortened: as §1

ralimetinib = compound: CC(C)(C)Cn1c(N)nc2ccc(-c3[nH]c(C(C)(C)C)nc3-c3ccc(F)cc3)nc21 [ralimetinib]
Procedure, shortened: as §1

[10] = compound: CC(C)(O)CC(=O)NCCn1ccc2ncnc(Nc3ccc(Oc4cccc(C(F)(F)F)c4)c(Cl)c3)c21
Procedure, shortened: as §1

[11] = compound: CC(C)C1=C2N=C(C=C(N2N=C1)NCC3=CC=CC=C3)NCCCCCCN
Procedure, shortened: as §1

[12] = compound: CC1=C(C(CC(=O)N1)C2=CC=C(C=C2)C(F)(F)F)C(=O)NC3=C(C=C4C(=C3)C=NN4)F
Procedure, shortened: as §1

[13] = compound: CC1=C(C2=C(C=C1)C(=O)C3=CC=CC=C3N2CCCN)C
Procedure, shortened: as §1

[14] = compound: CC1=C(C=C(C=C1)NC(=O)C2=CC(=CC=C2)C(C)(C)C#N)NC3=CC4=C(C=C3)N=CN(C4=O)C
Procedure, shortened: as §1

[15] = compound: CC1=C(C=C(C=C1)NC(=O)C2=CC(=CC=C2)N(C)C)NC(=O)C3=CC=C(C=C3)O
Procedure, shortened: as §1

[16] = compound: CC1=CC=C(C=C1)SC2=C3C=C(SC3=CN=C2)C(=O)N
Procedure, shortened: as §1

Measured: log2 fold change

POLR2F (UniProt P61218)
inactive: erlotinib -0.05 | [1] -0.272 | [2] 0.069 | [3] -0.091 | [4] 0.033 | [5] 0.076 | [6] 0.01 | [7] 0.101 | [8] 0.019 | IRAK-1-4 Inhibitor I -0.052 | ibrutinib 0.02 | [9] 0.051 | ralimetinib -0.238 | [10] -0.059 | [11] -0.11 | [12] -0.039 | [13] 0.096 | [14] 0.009 | [15] -0.157 | [16] 0.009

PRPF38A (UniProt Q8NAV1)
Chain of UniProt Q8NAV1 (Q8NAV1 whole entry, looked up): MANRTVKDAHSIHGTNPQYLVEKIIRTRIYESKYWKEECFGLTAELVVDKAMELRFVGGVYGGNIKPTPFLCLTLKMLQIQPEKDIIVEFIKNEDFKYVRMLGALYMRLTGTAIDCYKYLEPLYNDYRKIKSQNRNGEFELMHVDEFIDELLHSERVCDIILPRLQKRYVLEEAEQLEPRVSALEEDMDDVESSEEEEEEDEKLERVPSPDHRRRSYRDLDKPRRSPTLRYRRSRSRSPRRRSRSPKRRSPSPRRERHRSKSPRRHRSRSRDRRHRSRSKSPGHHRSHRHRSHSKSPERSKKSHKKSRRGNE
inactive: erlotinib -0.012 | [1] -0.016 | [2] 0.049 | [3] -0.025 | [4] 0.044 | [5] 0.05 | [6] 0.042 | [7] 0.005 | [8] -0.018 | IRAK-1-4 Inhibitor I 0.057 | ibrutinib 0 | [9] -0.001 | ralimetinib 0.01 | [10] -0.011 | [11] 0.054 | [12] 0.027 | [13] -0.128 | [14] 0.094 | [15] -0.075 | [16] 0.018

PPP3CA isoform 2 (UniProt Q08209)
inactive: erlotinib -0.005 | [1] -0.037 | [2] 0.045 | [3] -0.036 | [4] -0.014 | [5] 0.014 | [6] -0.006 | [7] 0.082 | [8] -0.026 | IRAK-1-4 Inhibitor I -0.01 | ibrutinib 0.017 | [9] 0.012 | ralimetinib -0.01 | [10] -0.052 | [11] -0.014 | [12] 0 | [13] -0.03 | [14] 0.03 | [15] 0.028 | [16] -0.012

PUS3 (UniProt Q9BZE2)
inactive: erlotinib -0.014 | [1] 0.043 | [2] -0.028 | [3] -0.048 | [4] 0.048 | [5] -0.006 | [6] -0.064 | [7] -0.028 | [8] 0.097 | IRAK-1-4 Inhibitor I -0.058 | ibrutinib -0.034 | [9] -0.025 | ralimetinib 0.05 | [10] 0.094 | [11] -0.046 | [12] 0.045 | [13] 0.136 | [14] -0.12 | [15] -0.006 | [16] 0

POLB (UniProt P06746)
inactive: erlotinib 0.012 | [1] 0.009 | [2] 0.075 | [3] 0.069 | [4] -0.022 | [5] 0.019 | [6] -0.061 | [7] -0.019 | [8] 0.026 | IRAK-1-4 Inhibitor I -0.062 | ibrutinib -0.011 | [9] -0.003 | ralimetinib 0.068 | [10] -0.042 | [11] 0.083 | [12] 0.017 | [13] -0.006 | [14] -0.027 | [15] -0.034 | [16] -0.003

PPIE (UniProt Q9UNP9)
Chain of UniProt Q9UNP9 (Q9UNP9 whole entry, looked up): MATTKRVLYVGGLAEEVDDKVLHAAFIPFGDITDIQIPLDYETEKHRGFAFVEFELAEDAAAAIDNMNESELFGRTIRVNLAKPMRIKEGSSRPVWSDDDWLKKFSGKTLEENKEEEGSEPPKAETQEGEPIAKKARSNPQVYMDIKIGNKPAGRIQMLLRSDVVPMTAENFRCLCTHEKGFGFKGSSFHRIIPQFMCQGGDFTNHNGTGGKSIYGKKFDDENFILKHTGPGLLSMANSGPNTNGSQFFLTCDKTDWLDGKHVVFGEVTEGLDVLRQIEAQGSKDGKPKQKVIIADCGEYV
inactive: erlotinib 0.005 | [1] -0.022 | [2] 0.064 | [3] 0.031 | [4] -0.008 | [5] 0.001 | [6] -0.002 | [7] -0.025 | [8] 0.025 | IRAK-1-4 Inhibitor I -0.019 | ibrutinib -0.047 | [9] -0.015 | ralimetinib -0.041 | [10] -0.05 | [11] -0.025 | [12] -0.043 | [13] 0.021 | [14] 0.024 | [15] 0.034 | [16] -0.035

PLXNB2 (UniProt O15031)
inactive: erlotinib -0.014 | [1] -0.027 | [2] -0.013 | [3] -0.04 | [4] -0.037 | [5] 0.005 | [6] -0.018 | [7] -0.017 | [8] 0.049 | IRAK-1-4 Inhibitor I 0.004 | ibrutinib 0.019 | [9] 0.016 | ralimetinib 0.035 | [10] -0.026 | [11] -0.03 | [12] 0.033 | [13] 0.006 | [14] -0.02 | [15] -0.003 | [16] -0.016

PIP4K2C (UniProt Q8TBX8)
Chain of UniProt Q8TBX8 (Q8TBX8 whole entry, looked up): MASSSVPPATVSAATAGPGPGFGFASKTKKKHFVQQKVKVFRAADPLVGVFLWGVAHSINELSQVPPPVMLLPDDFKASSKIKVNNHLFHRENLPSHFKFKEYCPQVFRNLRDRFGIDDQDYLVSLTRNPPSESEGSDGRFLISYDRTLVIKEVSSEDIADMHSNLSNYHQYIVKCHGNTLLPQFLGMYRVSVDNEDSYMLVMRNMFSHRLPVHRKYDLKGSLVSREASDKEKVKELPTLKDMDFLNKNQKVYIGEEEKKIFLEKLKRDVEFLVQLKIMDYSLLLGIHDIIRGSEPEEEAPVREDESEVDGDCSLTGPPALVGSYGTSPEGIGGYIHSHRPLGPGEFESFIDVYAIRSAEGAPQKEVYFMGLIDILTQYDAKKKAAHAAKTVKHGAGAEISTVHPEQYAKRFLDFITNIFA
active: [4] 0.496
inactive: erlotinib 0.104 | [1] -0.289 | [2] 0.033 | [3] 0.004 | [5] 0.137 | [6] 0.127 | [7] 0.231 | [8] -0.055 | IRAK-1-4 Inhibitor I -0.005 | ibrutinib 0.012 | [9] 0.277 | ralimetinib 0.039 | [10] -0.055 | [11] -0.055 | [12] -0.047 | [13] -0.027 | [14] 0.03 | [15] -0.027 | [16] -0.031

PTPN7 isoform 3 (UniProt P35236)
Chain of UniProt P35236 (P35236 whole entry, looked up): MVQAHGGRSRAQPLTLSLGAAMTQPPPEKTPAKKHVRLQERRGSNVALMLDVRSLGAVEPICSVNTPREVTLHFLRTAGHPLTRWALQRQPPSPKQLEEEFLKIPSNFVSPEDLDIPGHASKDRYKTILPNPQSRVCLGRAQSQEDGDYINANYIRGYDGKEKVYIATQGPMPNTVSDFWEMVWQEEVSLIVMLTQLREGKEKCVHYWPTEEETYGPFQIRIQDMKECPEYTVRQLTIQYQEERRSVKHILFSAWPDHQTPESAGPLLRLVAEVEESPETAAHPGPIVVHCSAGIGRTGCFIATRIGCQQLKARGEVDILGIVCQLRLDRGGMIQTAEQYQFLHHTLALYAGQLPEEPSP
inactive: erlotinib 0.032 | [1] -0.002 | [2] -0.028 | [3] -0.06 | [4] -0.026 | [5] -0.008 | [6] -0.03 | [7] 0.009 | [8] 0.045 | IRAK-1-4 Inhibitor I 0.021 | ibrutinib 0.018 | [9] 0.027 | ralimetinib 0.066 | [10] -0.021 | [11] -0.044 | [12] -0.023 | [13] -0.053 | [14] -0.07 | [15] 0.005 | [16] 0.032

PHLDB1 (UniProt Q86UU1)
Chain of UniProt Q86UU1 (Q86UU1 whole entry, looked up): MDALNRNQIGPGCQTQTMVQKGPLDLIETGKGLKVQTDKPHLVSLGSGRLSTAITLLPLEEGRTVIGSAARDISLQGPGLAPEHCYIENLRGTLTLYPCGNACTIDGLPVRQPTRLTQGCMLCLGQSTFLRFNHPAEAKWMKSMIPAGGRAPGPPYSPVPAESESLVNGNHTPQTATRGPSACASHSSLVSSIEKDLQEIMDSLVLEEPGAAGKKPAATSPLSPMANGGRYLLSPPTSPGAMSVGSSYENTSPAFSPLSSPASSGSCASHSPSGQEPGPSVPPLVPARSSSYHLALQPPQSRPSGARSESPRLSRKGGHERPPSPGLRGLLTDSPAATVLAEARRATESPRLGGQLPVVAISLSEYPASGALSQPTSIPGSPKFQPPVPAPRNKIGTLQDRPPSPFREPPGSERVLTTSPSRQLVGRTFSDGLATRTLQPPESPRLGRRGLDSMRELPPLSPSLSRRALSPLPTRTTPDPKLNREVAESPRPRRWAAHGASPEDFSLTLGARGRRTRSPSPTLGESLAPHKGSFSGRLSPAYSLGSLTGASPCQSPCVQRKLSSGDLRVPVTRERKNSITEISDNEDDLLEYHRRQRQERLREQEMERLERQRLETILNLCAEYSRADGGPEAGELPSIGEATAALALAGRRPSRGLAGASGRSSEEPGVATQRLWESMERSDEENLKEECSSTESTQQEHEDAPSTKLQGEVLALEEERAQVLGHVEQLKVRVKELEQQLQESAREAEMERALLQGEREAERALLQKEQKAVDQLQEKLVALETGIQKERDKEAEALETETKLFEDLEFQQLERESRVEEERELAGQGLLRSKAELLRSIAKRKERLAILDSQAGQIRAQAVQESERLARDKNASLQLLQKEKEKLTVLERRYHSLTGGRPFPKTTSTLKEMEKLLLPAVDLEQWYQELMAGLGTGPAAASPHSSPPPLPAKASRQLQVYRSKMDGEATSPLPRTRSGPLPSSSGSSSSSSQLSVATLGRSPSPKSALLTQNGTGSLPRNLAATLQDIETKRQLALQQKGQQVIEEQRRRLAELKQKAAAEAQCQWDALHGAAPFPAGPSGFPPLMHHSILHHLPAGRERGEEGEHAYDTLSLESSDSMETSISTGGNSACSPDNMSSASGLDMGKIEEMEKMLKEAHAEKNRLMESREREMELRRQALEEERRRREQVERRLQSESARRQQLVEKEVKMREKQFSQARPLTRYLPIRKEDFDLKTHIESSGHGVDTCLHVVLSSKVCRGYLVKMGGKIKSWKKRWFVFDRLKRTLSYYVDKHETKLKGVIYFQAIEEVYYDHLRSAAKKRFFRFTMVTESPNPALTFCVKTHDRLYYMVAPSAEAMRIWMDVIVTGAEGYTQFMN
inactive: erlotinib 0.01 | [1] -0.044 | [2] 0.032 | [3] -0.081 | [4] -0.031 | [5] 0.101 | [6] -0.158 | [7] -0.032 | [8] 0.068 | IRAK-1-4 Inhibitor I -0.044 | ibrutinib 0.05 | [9] 0.049 | ralimetinib -0.094 | [10] 0.096 | [11] -0.021 | [12] 0.004 | [13] -0.009 | [14] 0.114 | [15] -0.001 | [16] 0.156

PGLS (UniProt O95336)
Chain of UniProt O95336 (O95336 whole entry, looked up): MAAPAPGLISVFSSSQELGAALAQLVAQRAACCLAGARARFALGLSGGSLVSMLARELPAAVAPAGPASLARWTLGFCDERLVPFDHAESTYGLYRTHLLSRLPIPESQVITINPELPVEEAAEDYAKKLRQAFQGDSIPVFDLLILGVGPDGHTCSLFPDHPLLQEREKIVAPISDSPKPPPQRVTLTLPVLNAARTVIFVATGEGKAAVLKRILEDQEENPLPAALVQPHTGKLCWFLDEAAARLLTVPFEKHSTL
inactive: erlotinib -0.019 | [1] -0.026 | [2] -0.08 | [3] -0.039 | [4] -0.039 | [5] -0.077 | [6] -0.04 | [7] -0.112 | [8] 0.025 | IRAK-1-4 Inhibitor I -0.043 | ibrutinib 0.012 | [9] -0.08 | ralimetinib 0.06 | [10] 0.008 | [11] 0.001 | [12] -0.012 | [13] -0.075 | [14] 0.038 | [15] -0.003 | [16] 0.077

PWP2 (UniProt Q15269)
Chain of UniProt Q15269 (Q15269 whole entry, looked up): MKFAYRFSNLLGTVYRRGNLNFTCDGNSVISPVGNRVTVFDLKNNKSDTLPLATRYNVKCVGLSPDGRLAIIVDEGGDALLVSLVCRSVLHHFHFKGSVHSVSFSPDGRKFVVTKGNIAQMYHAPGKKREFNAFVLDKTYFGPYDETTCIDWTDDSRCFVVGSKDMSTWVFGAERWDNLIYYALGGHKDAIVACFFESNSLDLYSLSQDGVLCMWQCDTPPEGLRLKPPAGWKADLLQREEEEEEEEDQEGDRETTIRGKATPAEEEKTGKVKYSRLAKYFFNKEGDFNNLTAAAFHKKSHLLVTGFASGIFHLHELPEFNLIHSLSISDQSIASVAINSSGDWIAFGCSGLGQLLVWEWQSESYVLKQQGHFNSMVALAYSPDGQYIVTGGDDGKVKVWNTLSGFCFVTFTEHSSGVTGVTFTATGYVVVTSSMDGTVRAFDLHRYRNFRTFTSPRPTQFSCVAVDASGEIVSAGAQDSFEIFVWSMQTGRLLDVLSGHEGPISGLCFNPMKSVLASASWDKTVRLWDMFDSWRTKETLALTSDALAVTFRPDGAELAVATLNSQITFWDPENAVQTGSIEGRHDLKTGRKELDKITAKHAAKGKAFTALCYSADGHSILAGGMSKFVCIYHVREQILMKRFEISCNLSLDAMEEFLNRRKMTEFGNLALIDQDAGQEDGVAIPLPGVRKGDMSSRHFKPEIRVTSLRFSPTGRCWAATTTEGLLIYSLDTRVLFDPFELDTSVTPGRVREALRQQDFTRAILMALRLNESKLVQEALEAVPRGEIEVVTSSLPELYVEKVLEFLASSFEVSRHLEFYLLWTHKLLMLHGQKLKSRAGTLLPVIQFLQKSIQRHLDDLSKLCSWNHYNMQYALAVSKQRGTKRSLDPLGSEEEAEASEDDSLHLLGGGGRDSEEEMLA
inactive: erlotinib 0.051 | [1] -0.076 | [2] -0.036 | [3] 0.02 | [4] 0.015 | [5] -0.012 | [6] -0.013 | [7] 0.018 | [8] 0.04 | IRAK-1-4 Inhibitor I -0.027 | ibrutinib 0.003 | [9] -0.021 | ralimetinib 0.048 | [10] 0.027 | [11] 0.009 | [12] 0.037 | [13] -0.014 | [14] -0.035 | [15] 0.018 | [16] 0.015

PRKCB isoform 2 (UniProt P05771)
Chain of UniProt P05771 (P05771 whole entry, looked up): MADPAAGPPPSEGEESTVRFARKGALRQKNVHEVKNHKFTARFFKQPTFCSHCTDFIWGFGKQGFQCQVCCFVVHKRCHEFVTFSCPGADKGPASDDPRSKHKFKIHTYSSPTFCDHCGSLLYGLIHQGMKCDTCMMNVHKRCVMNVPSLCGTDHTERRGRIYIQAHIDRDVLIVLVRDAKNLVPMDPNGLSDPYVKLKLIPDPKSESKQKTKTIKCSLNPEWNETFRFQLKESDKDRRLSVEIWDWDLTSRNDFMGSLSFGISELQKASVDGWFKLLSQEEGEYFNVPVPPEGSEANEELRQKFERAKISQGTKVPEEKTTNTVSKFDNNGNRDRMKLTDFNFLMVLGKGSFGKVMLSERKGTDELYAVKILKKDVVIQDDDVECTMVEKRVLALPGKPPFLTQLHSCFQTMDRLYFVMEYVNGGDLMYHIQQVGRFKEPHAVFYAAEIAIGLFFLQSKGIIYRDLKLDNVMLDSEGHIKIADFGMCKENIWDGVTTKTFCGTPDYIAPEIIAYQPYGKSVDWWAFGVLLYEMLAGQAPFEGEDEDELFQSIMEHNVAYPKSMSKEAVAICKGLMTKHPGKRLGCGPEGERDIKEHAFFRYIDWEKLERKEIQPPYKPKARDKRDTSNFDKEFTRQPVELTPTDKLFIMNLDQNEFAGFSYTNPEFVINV
inactive: erlotinib 0.053 | [1] -0.191 | [2] 0.07 | [3] -0.043 | [4] -0.004 | [5] -0.064 | [6] -0.12 | [7] -0.149 | [8] 0.019 | IRAK-1-4 Inhibitor I -0.02 | ibrutinib -0.017 | ralimetinib 0.02 | [10] 0 | [11] 0.013 | [12] 0.002 | [13] -0.055 | [14] 0.042 | [15] -0.009 | [16] -0.113
active: [9] 0.548

PDXK (UniProt O00764)
Chain of UniProt O00764 (O00764 whole entry, looked up): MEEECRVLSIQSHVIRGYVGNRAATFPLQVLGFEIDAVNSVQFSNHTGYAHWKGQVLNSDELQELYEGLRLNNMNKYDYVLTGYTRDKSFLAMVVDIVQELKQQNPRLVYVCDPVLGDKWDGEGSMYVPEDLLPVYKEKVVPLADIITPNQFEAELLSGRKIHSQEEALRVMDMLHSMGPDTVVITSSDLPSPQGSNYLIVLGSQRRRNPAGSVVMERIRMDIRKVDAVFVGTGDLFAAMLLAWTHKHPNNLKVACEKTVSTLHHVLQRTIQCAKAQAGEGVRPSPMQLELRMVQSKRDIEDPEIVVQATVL
inactive: erlotinib -0.003 | [1] 0.02 | [2] 0.103 | [3] -0.019 | [4] -0.02 | [5] -0.008 | [6] 0.021 | [7] 0.037 | [8] -0.012 | IRAK-1-4 Inhibitor I 0.018 | ibrutinib 0.007 | [9] 0.014 | ralimetinib 0.01 | [10] -0.006 | [11] -0.009 | [12] 0.017 | [13] -0.058 | [14] 0.016 | [15] -0.029 | [16] -0.001

POGK (UniProt Q9P215)
inactive: erlotinib 0.052 | [1] 0.053 | [2] 0.034 | [3] -0.059 | [4] -0.023 | [5] 0.104 | [6] -0.03 | [7] 0 | [8] 0.022 | IRAK-1-4 Inhibitor I 0.025 | ibrutinib 0.051 | [9] -0.012 | ralimetinib 0.04 | [10] -0.026 | [11] -0.012 | [12] 0.018 | [13] 0.04 | [14] 0.01 | [15] -0.047 | [16] 0.027

PDPK1 (UniProt O15530)
active: [7] 0.552
inactive: erlotinib -0.066 | [1] -0.007 | [2] -0.081 | [3] -0.047 | [4] -0.055 | [5] 0.005 | [6] 0.298 | [8] 0.019 | IRAK-1-4 Inhibitor I 0.018 | ibrutinib 0.026 | [9] 0.236 | ralimetinib 0.067 | [10] -0.075 | [11] 0.021 | [12] 0.163 | [13] -0.034 | [14] -0.056 | [15] -0.006 | [16] -0.021
